Screening results (PubChem BioAssay)
A selection: hits, their analogues and other compounds. The true share with any hit is near 3.7%.
tim10-1 inh: inhibits growth of tim10-1 mutant yeast | S. cerevisiae tim10-1 ts strain growth, BacTiter-Glo, 24 h | inhibition, % at 20 µM | 330,000 compounds, 2.2% hits | AID 463190;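 active = inhibition of at least 40%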;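 also: mutant grown at 25 °C; 0% = DMSO wells with yeast and 100% = wells holding no yeast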
PfHsp90 yeast 2: reduces growth (ATP signal) of yeast expressing P. falciparum Hsp90 | S. cerevisiae expressing PfHsp90, BacTiter-Glo ATP, 48 h; yeast lacking PDR1 and PDR3 efflux regulators | inhibition, % at 9.4 µM | 310,000 compounds, 0.32% hits;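 active = every replicate shows inhibition above about 80%, whatever the replicate mean, limit read from the data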;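 also: 0% = DMSO neutral controls and 100% = 20 µM radicicol positive controls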
tim23-1 inh: tim23-1 yeast growth inhibition. inhibition, % at 20 µM. 330,000 compounds, 1.3% hits. S. cerevisiae tim23-1 growth, BacTiter-Glo luminescence, 24 h. AID 463212;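 active = growth inhibition of the mutant yeast at or above 50%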;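 also: temperature-sensitive mutant grown at 25 °C; plate controls were DMSO-treated mutant yeast for no effect and medium wells lacking yeast for full effect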
TIM10 inh: TIM10 yeast growth inhibition | inhibition, % at 10 µM | 330,000 compounds, 1.4% hits | S. cerevisiae TIM10 strain growth, BacTiter-Glo luminescence, 24 h;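 active = inhibition of 40% or more at the single tested concentration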;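 also: wild-type TIM10 isogenic control strain grown at permissive 25 °C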
V-ATPase pH: alters yeast V-ATPase proton transport; S. cerevisiae, pHLuorin cytosolic pH fluorescence; response, % at 10 µM; 350,000 compounds, 0.37% hits; in the data active = response mostly above about 7.3%, no sharp cut-off; inactive = mostly below about 5.4%; also: actives read high
tim23-1 confirm: tim23-1 yeast growth inhibition, confirmed. shares compounds with tim23-1 inh. S. cerevisiae tim23-1 growth, BacTiter-Glo luminescence, 24 h. inhibition, % at 20 µM. 4,400 compounds, 83% hits. AID 463218;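 active = inhibition above about 39% in either of two replicate wells at 20 µM, limit read from the data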;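 also: temperature-sensitive tim23-1 mutant grown at 25 °C; 0% = DMSO wells with yeast and 100% = medium wells without yeast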
Active calls of the source: *; . = no result given.

SMILES	tim10-1 inh	PfHsp90 yeast 2	tim23-1 inh	TIM10 inh	V-ATPase pH	tim23-1 confirm
COc1ccc(-c2nc3ccccn3c2CN2CCN(c3ccccc3F)CC2)cc1	32.8	9.2	54.8*	28.2	-3.4	39.9*
COCCn1c(C)cc(C(=O)COC(=O)c2ccc([N+](=O)[O-])o2)c1C	22.6	18.1	51.8*	19.8	-1.3	58.6*
Cc1cccc(C)c1NC(=O)CN(C)C(=O)[C@H](C)NC(=O)c1ccco1	-7.8	-5.7	-7.0	0.6	-0.1	.
CCOc1ccc2c3c(c(=O)oc2c1OCC)CCCC3	38.6	.	52.4*	20.3	3.4	38.5*
O=C(Nc1ccc(-c2nc3ccccc3[nH]2)cc1)C1CCCO1 (stereo not given)	22.0	61.9	52.9*	19.7	-2.3	40.8*
O=Cc1ccccc1OCCOc1ccccc1C=O	14.8	-19.1	85.0*	39.0	3.1	77.8*
O=C(O)CC(c1ccc(Br)cc1)N1Cc2ccccc2C1=O (stereo not given)	1.3	4.1	15.6	11.9	-6.0	.
CC1CN(C/C(=N\O)C23CC4CC(CC(C4)C2)C3)CC(C)O1 (stereo not given)	.	-10.2	.	.	-4.1	.
O=C(N/N=C/c1coc2ccccc2c1=O)c1ccc(Cl)cc1	24.7	13.3	53.8*	20.8	2.6	42.8*
Cc1ccc2occ(/C=N/NC(=O)c3ccccc3Br)c(=O)c2c1	30.7	2.0	63.0*	22.9	2.9	66.2*
O=C1OCCN1C(=O)[C@H]1[C@H](c2ccc(F)cc2)C(c2ccccc2)=NN1c1ccccc1	16.3	-0.4	71.6*	-2.6	-1.9	27.2
Cc1cccc(C)c1OCC(=O)Nc1cccc(NC(=O)c2ccco2)c1	26.8	3.9	56.2*	31.2	-0.5	48.7*
COc1ccc(S(=O)(=O)N2CCC(NC(=O)c3cccnc3)CC2)cc1	16.3	-12.5	10.3	-4.9	-2.2	.
O=C(N/N=C/c1cc(Br)cs1)c1ccc2c(c1)OCCO2	-40.9	.	45.6	20.0	1.7	.
COc1ccc(Cl)cc1S(=O)(=O)N1CCCC(C(=O)NCc2ccccc2)C1 (stereo not given)	8.0	-20.4	16.3	-3.9	-2.4	.
Cc1c(C(=O)NCCCN2CCOCC2)sc2ncnc(N3CCN(c4ccccc4)CC3)c12	.	-3.8	.	.	-1.2	.
O=C(Oc1ccc(=O)n(-c2ccccc2)n1)c1ccc(Cl)cc1	22.7	-29.1	60.4*	23.8	-0.2	43.1*
CC(/C=C/c1ccccc1)=N\NC(=O)c1cc(C)[nH]n1	-3.4	-20.8	-11.0	9.0	-2.9	.
CC(C)(C)NC(=O)CSc1nc(-c2ccc(F)cc2)cs1	15.4	3.3	76.8*	2.9	4.9	13.6
CC(OC(=O)C1=NN(c2ccccc2)C(=O)CC1)C(=O)NC1CCCCC1C (stereo not given)	-14.0	-1.6	-14.6	-2.0	4.4	.
COc1ccc(C(=O)N/C(=C\c2cn(S(=O)(=O)N(C)C)c3ccccc23)C(=O)N2CCN(C)CC2)cc1	-6.9	15.3	-3.2	4.5	0.6	.
CC(NC(=S)NC(=O)c1ccccc1)c1ccccc1 (stereo not given)	27.8	7.1	50.3*	0.6	1.2	41.5*
COc1ccc(NC(=O)CNC(=O)c2ccc([N+](=O)[O-])cc2)cc1	-11.4	-3.0	-5.7	-16.9	0.3	.
CCc1ccc(NC(=O)c2nc(S(=O)(=O)Cc3ccccc3)ncc2Cl)cc1	-104.5	98.9*	66.2*	-1.0	2.3	22.2
Cc1ccc(OCc2cc(C(=O)NC3CCCCC3)no2)cn1	35.7	-4.9	50.8*	21.5	0.8	57.5*
SMILES	tim10-1 inh	PfHsp90 yeast 2	tim23-1 inh	TIM10 inh	V-ATPase pH	tim23-1 confirm
O=C(N/N=C\c1ccc(-c2ccccc2[N+](=O)[O-])o1)C1COc2ccccc2O1 (stereo not given)	36.6	3.7	75.7*	26.3	0.9	52.6*
Cc1cc(N)n2nc(-c3ccccc3)c(-c3ccccc3)c2n1	15.6	-4.5	59.4*	9.8	-4.3	46.5*
Cc1cc(C)nc(SCC(=O)c2cc3ccccc3oc2=O)n1	16.0	1.3	50.4*	21.5	0.8	42.8*
COC(=O)c1ccc(NC(=O)c2nc(S(=O)(=O)Cc3cccc(C)c3)ncc2Cl)cc1	31.9	109.0*	68.9*	1.0	1.0	51.4*
CCCn1c(N)c(N(CCOC)C(=O)COC(=O)CSc2cc(C)c3ccccc3n2)c(=O)[nH]c1=O	12.1	.	16.9	-1.9	1.1	.
CCOC(=O)Nc1sc(C)nc1-c1ccccc1	-21.0	-0.2	0.4	-7.2	-0.9	.
COc1ccc(/C=C(\C#N)C(=O)NC(C)c2ccccc2)cc1O (stereo not given)	28.8	-2.0	55.7*	19.5	0.8	43.7*
COc1ccc(OC)c(CCNC(=O)Cn2cccc2C(=O)c2ccccc2C)c1	-14.6	-1.9	95.6*	-7.6	-0.8	29.1
O=C(COC(=O)/C=C/c1ccco1)NCCc1ccccc1	23.7	7.1	3.2	-1.3	1.4	.
CC(NC(=O)/C(C#N)=C/c1ccc(N2CCOCC2)cc1)c1ccccc1 (stereo not given)	17.6	-78.3	32.9	21.8	-1.2	.
CC(C)CN(C(=O)c1ccc2c(c1)OCCO2)c1c(N)n(Cc2ccccc2)c(=O)[nH]c1=O	27.6	.	51.8*	17.1	0.1	55.2*
O=Cc1sc(Nc2ccccc2)nc1Cl	-22.5	-1.7	51.1*	24.0	2.0	48.7*
O=C(c1cc(-c2ccccc2Cl)nc2ccccc12)N1CCN(c2ccccn2)CC1	17.5	.	54.3*	24.4	-2.6	44.1*
Cc1nn(-c2ccccc2)c(C)c1/C=N/NC(=O)c1cc(C23CC4CC(CC(C4)C2)C3)[nH]n1	23.6	-6.5	52.6*	31.8	-2.9	47.2*
Clc1cccc(-c2cc3nc4c(c(NCc5ccco5)n3n2)CCCC4)c1	19.0	18.7	52.3*	32.7	5.6	59.0*
COc1cccc(C(=O)NC(=S)N2c3ccccc3CC2C)c1OC (stereo not given)	22.0	6.1	51.0*	36.6	1.2	54.5*
CCCNC(=O)N(C)C[C@@H]1Oc2cc(C#CC(C)(C)O)ccc2S(=O)(=O)N([C@H](C)CO)C[C@H]1C	.	.	.	.	-0.1	.
O=C(Nc1cc(-c2ccccc2)[nH]n1)c1ccccc1F	-15.3	.	50.9*	12.9	0.1	41.0*
O=C(CCCN1C(=O)/C(=C/c2ccccc2Cl)SC1=S)N1CCCC1	31.8	16.4	50.9*	29.5	-1.6	55.8*
C[C@@H]1C(c2ccccc2)=NN(c2ccc(Br)cc2)[C@H]1C(=O)N1CCOC1=O	32.2	15.1	58.8*	27.2	-1.4	45.3*
Cc1ccc(/C=c2\sc3nc(-c4cccnc4)nn3c2=O)cc1	.	4.8	.	.	0.6	.
CCCCn1c(/C=N/Nc2nc3ccccc3[nH]2)nc2ccccc21	37.7	-19.4	55.0*	-10.1	-7.4	55.7*
O=C(NCCc1ccncc1)Nc1cccc(Cl)c1	10.8	7.7	6.3	14.5	1.6	.
FC(F)(F)c1cc(-c2ccco2)nc(NCc2cccnc2)n1	14.7	-3.4	3.0	9.5	0.8	.
CCOC(=O)c1ccc2c(c1)nc(SCC(=O)N1CCOCC1)n2CC	11.0	.	-1.3	10.7	1.2	.
CCN1CCC2(CC1)N=C(c1ccc(F)cc1)C(=S)N2C(=O)c1ccc(C(C)(C)C)cc1	8.3	-22.8	52.8*	12.6	2.2	-12.8
